Measurements taken from the supplement of paper PMC11006884.
About 6,500 targets were measured; listed, in parts, are those with a hit and a random draw of the rest. About 2% of all pairs of compound and target were hits. Values without a mark were called inactive.

Compound: COC(=O)C#Cc1ccccc1 [methyl 3-phenylpropiolate]
Test: log2 ratio of iodoacetamide-alkyne labeling of the cysteine site, DMSO over compound (competition); higher = stronger covalent engagement of the cysteine by the compound, active = 1 or more
Details: 500 µM; treatment time 1 h; system: HEK293T cell lysate
Outline: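 Three replicates, each with duplicate channels, were prepared from HEK293T lysate (2 mg/mL) treated with vehicle or electrophile at 500 µM for 1 h at ambient temperature. Iodoacetamide alkyne was then applied for 1 h, and samples were clicked to sCIP-TMT reagents, pooled, trypsin-digested overnight at 37 °C, enriched on streptavidin, acid-eluted and analysed on Orbitrap Eclipse LC-MS/MS with FAIMS, with FragPipe quantification. The log2 competition ratio per cysteine is the mean control-channel divided by the mean compound-channel reporter intensity. Cysteines quantified in only one replicate were left out.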

HNRNPAB C98 (UniProt Q99729)
UniProt Q99729, sequence (Q99729 whole entry): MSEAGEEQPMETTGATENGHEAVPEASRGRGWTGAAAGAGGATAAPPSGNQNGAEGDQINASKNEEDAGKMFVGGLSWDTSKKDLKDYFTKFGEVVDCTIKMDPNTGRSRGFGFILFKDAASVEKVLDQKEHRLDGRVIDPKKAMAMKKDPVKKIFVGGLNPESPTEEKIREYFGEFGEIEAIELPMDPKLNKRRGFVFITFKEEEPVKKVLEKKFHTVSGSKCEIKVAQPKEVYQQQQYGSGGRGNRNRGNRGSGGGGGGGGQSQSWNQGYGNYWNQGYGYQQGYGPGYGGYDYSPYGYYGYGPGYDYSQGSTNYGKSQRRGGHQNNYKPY
log2 ratio of iodoacetamide-alkyne labeling: -0.0694

PHF10 C134 (UniProt Q8WUB8)
log2 ratio of iodoacetamide-alkyne labeling: 0.0674

AKAP1 C102 (UniProt Q92667)
UniProt Q92667, sequence (Q92667 whole entry, looked up): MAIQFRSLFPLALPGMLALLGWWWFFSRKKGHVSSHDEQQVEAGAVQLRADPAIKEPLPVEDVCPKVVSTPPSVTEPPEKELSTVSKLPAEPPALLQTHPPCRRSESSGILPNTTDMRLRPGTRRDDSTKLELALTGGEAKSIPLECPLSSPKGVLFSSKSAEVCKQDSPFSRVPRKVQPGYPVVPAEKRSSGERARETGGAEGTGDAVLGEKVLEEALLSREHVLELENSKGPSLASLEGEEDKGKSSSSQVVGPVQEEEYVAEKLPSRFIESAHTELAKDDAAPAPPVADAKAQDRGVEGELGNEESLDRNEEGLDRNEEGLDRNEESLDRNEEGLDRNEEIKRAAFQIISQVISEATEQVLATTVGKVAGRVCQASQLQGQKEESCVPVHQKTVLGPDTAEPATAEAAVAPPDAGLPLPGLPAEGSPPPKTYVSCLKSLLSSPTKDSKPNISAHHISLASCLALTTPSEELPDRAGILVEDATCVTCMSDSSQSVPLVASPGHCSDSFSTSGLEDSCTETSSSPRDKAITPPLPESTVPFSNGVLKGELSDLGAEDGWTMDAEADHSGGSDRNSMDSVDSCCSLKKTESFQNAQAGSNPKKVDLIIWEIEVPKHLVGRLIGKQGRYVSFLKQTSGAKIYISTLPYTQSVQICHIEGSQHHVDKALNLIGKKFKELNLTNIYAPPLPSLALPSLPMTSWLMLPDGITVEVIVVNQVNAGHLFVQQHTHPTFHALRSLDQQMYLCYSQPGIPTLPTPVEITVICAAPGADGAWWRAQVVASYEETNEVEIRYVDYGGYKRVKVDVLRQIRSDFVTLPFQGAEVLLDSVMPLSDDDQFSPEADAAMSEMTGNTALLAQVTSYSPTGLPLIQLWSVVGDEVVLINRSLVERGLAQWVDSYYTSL
log2 ratio of iodoacetamide-alkyne labeling: 0.334

UniProt Q8WU20_C415
log2 ratio of iodoacetamide-alkyne labeling: 0.241

UniProt Q7LBC6_C1212
log2 ratio of iodoacetamide-alkyne labeling: 0.571

DPF1 C149 (UniProt Q92782)
UniProt Q92782, sequence (Q92782 whole entry, looked up): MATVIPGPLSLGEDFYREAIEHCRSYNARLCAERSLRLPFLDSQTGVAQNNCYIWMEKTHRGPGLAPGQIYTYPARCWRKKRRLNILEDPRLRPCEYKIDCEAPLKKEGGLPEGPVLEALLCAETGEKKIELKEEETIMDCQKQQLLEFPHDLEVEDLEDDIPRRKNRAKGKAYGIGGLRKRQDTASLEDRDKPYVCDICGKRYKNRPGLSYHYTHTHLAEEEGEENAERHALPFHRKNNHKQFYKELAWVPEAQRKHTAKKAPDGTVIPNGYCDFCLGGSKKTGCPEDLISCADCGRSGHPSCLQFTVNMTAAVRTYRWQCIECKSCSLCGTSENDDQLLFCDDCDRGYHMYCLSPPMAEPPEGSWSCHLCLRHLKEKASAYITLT
log2 ratio of iodoacetamide-alkyne labeling: 0.289

UniProt Q86Y56_C173
log2 ratio of iodoacetamide-alkyne labeling: 0.779

ZFYVE16 C895 (UniProt Q7Z3T8)
log2 ratio of iodoacetamide-alkyne labeling: 0.597

TMEM192 C266 (UniProt Q8IY95)
UniProt Q8IY95, sequence (Q8IY95 whole entry): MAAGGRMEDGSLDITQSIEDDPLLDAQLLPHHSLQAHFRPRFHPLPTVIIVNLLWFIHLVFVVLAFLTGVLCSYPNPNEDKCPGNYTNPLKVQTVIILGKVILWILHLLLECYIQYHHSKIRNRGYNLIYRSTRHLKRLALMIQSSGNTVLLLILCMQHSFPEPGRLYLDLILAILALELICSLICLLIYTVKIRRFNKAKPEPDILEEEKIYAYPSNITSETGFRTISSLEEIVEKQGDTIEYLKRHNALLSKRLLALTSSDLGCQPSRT
log2 ratio of iodoacetamide-alkyne labeling: 0.418

IRF2BP2 C40 (UniProt Q7Z5L9)
log2 ratio of iodoacetamide-alkyne labeling: 0.276

STRBP C40 (UniProt Q96SI9)
UniProt Q96SI9, sequence (Q96SI9 whole entry, looked up): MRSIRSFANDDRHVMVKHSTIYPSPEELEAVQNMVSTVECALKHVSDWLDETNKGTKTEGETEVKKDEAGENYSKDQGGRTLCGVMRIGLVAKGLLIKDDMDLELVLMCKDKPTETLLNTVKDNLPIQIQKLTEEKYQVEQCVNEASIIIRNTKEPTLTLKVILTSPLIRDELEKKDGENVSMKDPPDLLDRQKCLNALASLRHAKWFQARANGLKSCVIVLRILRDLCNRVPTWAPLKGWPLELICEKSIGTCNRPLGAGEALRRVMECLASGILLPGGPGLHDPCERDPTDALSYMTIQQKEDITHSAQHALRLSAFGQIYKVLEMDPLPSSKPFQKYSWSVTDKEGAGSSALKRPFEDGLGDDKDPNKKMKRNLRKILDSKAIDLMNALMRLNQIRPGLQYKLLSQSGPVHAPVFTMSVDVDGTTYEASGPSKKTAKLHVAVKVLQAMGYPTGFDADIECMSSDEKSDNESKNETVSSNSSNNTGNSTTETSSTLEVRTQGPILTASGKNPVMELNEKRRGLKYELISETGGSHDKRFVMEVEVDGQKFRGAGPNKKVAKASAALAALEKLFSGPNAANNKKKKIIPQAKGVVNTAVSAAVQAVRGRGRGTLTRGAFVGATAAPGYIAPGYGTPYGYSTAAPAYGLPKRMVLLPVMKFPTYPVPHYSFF
log2 ratio of iodoacetamide-alkyne labeling: 0.168

NIPBL C1876 (UniProt Q6KC79)
log2 ratio of iodoacetamide-alkyne labeling: 0.17

CAMSAP1 C1379 (UniProt Q5T5Y3)
log2 ratio of iodoacetamide-alkyne labeling: 1.45 (active)

TRUB1 C269 (UniProt Q8WWH5)
log2 ratio of iodoacetamide-alkyne labeling: 0.163

ZFYVE16 C292 (UniProt Q7Z3T8)
log2 ratio of iodoacetamide-alkyne labeling: 0.185

IRF2BP2 C16 (UniProt Q7Z5L9)
log2 ratio of iodoacetamide-alkyne labeling: 0.113

THOC6 C314 (UniProt Q86W42)
log2 ratio of iodoacetamide-alkyne labeling: 0.0566

CAND1 C413 (UniProt Q86VP6)
log2 ratio of iodoacetamide-alkyne labeling: 0.304

ZNF428 C114 (UniProt Q96B54)
log2 ratio of iodoacetamide-alkyne labeling: 0.0848

DDX54 C73 (UniProt Q8TDD1)
log2 ratio of iodoacetamide-alkyne labeling: 0.301

SMAP2 C196 (UniProt Q8WU79)
UniProt Q8WU79, sequence (Q8WU79 whole entry): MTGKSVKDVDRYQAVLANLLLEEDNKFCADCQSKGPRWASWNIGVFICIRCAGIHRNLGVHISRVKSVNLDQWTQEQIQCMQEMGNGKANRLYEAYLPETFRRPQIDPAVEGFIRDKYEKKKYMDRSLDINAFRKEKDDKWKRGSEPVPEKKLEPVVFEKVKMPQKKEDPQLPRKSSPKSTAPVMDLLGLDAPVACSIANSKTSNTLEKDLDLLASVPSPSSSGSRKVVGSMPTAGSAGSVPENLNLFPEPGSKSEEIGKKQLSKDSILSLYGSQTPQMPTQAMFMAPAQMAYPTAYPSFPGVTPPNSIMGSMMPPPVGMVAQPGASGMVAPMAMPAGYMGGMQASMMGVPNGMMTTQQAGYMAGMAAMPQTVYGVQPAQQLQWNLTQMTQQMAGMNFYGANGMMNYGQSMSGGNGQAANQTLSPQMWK
log2 ratio of iodoacetamide-alkyne labeling: 0.318

SLFN11 C6 (UniProt Q7Z7L1)
log2 ratio of iodoacetamide-alkyne labeling: 0.329

CPPED1 C54 (UniProt Q9BRF8)
log2 ratio of iodoacetamide-alkyne labeling: 1.01 (active)

CYFIP1 C98 (UniProt Q7L576)
log2 ratio of iodoacetamide-alkyne labeling: 1.78 (active)

UniProt Q7RTV0_C11
log2 ratio of iodoacetamide-alkyne labeling: -0.0735

MAP1S C841 (UniProt Q66K74)
UniProt Q66K74, sequence (Q66K74 whole entry, looked up): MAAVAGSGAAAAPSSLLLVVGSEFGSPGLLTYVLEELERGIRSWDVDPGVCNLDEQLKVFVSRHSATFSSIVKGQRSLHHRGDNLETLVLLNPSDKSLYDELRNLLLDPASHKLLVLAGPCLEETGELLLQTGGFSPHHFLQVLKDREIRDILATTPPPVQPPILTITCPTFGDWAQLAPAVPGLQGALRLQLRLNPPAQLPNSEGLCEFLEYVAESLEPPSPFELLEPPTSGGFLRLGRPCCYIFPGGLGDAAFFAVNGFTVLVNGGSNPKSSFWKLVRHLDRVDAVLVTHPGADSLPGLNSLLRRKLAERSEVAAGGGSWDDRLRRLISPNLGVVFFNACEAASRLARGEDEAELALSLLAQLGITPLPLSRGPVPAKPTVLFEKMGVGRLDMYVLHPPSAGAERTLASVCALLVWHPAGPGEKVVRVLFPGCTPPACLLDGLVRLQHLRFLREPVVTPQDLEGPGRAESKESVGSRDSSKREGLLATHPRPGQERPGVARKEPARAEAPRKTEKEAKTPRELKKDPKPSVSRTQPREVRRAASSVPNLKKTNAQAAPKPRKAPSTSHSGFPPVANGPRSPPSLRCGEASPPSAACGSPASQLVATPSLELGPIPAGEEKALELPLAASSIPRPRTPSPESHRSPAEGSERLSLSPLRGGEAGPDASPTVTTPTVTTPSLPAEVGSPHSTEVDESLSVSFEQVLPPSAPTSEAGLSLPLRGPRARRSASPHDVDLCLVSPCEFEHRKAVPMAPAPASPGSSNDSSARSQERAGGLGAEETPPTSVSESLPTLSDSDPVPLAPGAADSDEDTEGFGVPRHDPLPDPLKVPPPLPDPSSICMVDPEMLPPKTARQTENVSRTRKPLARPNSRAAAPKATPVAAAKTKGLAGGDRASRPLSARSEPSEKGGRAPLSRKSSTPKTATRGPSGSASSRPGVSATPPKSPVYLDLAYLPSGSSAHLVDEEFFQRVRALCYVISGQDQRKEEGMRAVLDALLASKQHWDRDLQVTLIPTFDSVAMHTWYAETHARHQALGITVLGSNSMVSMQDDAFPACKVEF
log2 ratio of iodoacetamide-alkyne labeling: 0.464

PARK7 C53 (UniProt Q99497)
UniProt Q99497, sequence (Q99497 whole entry, looked up): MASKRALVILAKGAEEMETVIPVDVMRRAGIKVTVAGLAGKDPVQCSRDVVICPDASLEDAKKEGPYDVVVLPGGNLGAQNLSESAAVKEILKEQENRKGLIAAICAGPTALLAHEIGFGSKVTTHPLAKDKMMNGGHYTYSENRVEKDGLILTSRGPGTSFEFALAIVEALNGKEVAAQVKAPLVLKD
log2 ratio of iodoacetamide-alkyne labeling: -0.0888

CCDC50 C85 (UniProt Q8IVM0)
UniProt Q8IVM0, sequence (Q8IVM0 whole entry, looked up): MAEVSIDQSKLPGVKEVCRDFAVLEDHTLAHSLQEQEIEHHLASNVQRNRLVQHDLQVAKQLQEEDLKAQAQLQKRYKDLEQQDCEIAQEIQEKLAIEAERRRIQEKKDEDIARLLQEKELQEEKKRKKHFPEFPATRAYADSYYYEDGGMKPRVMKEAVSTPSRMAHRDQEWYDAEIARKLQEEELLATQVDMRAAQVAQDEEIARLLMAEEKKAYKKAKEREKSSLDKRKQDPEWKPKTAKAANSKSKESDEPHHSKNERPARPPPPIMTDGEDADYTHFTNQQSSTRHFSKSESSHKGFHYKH
log2 ratio of iodoacetamide-alkyne labeling: 0.455

ZNF428 C93 (UniProt Q96B54)
log2 ratio of iodoacetamide-alkyne labeling: 0.191

UniProt Q92616_C36
log2 ratio of iodoacetamide-alkyne labeling: 0.339

TRMT2A C463 (UniProt Q8IZ69)
log2 ratio of iodoacetamide-alkyne labeling: 1.1 (active)

DAZAP1 C39 (UniProt Q96EP5)
UniProt Q96EP5, sequence (Q96EP5 whole entry, looked up): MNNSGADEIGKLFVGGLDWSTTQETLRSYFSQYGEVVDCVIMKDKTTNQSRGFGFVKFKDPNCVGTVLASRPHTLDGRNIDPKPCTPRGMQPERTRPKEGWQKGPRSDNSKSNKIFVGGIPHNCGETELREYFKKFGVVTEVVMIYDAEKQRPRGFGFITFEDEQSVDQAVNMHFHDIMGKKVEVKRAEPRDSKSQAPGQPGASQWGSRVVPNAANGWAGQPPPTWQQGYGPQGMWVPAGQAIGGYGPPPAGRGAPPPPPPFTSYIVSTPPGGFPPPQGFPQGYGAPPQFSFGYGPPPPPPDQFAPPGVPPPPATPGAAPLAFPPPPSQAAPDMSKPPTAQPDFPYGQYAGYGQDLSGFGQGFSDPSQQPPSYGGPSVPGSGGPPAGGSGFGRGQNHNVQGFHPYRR
log2 ratio of iodoacetamide-alkyne labeling: 0.0955

UniProt Q96GD4_C234
log2 ratio of iodoacetamide-alkyne labeling: 0.62

MTHFD1L C291 (UniProt Q6UB35)
log2 ratio of iodoacetamide-alkyne labeling: 0.126

UniProt Q7Z5K2_C94
log2 ratio of iodoacetamide-alkyne labeling: 0.262
